Inconclusive results are not listed. A call without a number means that no potency is given here. Values without a mark were called inactive. Active and inactive are the calls of the source. Calls follow the shape of the dose curve; as a rule, active = well fitted cell-killing curve with a large enough effect in the repeat runs; inconclusive = weak or mixed curves, or effect the other way; inactive = no such curve, though single readings can be large or run the other way.
Assay: Caspase-3/7 induction in CHO-K1 cells by small molecules, qHTS cell viability counter screen (AID 1346979); also: nearly all actives have a fitted effect of over 35% in size
Settings: CellTiter-Fluor fluorescence, 17 h; series mostly up to 92.4 µM
Text: National Center for Advancing Translational Sciences [NCATS]
NIH Chemical Genomics Center [NCGC]
U.S. Environmental Protection Agency [EPA]
National Institutes of Environmental Health Sciences [NIEHS]
National Toxicology Program [NTP]
U.S. Food and Drug Administration [FDA]
Apoptosis is a process of programmed cell death and plays a central role in the development of multicellular organisms. It is a highly regulated process and induces cell death by activating caspases, which are the members of cysteine aspartic acid-specific protease (caspase) family. Caspases involved in apoptosis are classified by their mechanism of action as initiator caspases (caspase-2, -8, -9 and -10) and executioner caspases (caspase-3, -6, and -7). Inhibition of apoptosis results in number of cancers, autoimmune diseases, inflammatory diseases and viral infection. To identify small molecule compounds that induce apoptosis, a homogeneous, luminescent Caspase-Glo 3/7 assay was used. Wild type CHO-K1 cells were used to screen Tox21 libraries for identifying caspase-3/7 activity inducers. Also cytotoxicity of the compounds was tested in parallel by measuring the cell viability using CellTiter-Fluor assay system in the same wells.
Tox21 Assay Protocol Summary:
CHO-K1 cells were dispensed at 1,500 per well in 5uL of culture medium into white solid bottom 1536-well plates (Corning Life Sciences, Corning, NY) using a Multidrop Combi (Thermo Scientific, Waltham, MA) dispenser. The assay plates were incubated at 37 C and 5% CO2 for 5hr, and then 23nL of compounds dissolved in DMSO and positive control were transferred using a Pintool station (Wako, San Diego, CA). The assay plates were incubated at 37C and 5% CO2 for 17hr. For cytotoxicity read, after 16hr incubation at 37C, 1uL CellTiter-Fluor reagent (Promega Corporation, Madison, WI) was added to each well of the assay plates using Flying Reagent Dispenser (FRD, Aurora Discovery, San Diego, CA). After 1hr incubation at 37C and 5% CO2, the fluorescence signal was quantified using a ViewLux plate reader (PerkinElmer, Shelton, CT).
Potency is read from the fitted curve at half-maximal effect.

Row | SMILES | Potency | activity change, negative = cytotoxicity
1 | C(/C=C/C=C/Nc1ccccc1)=Nc1ccccc1 | inactive | 
2 | CCC(CC)C(=O)O | inactive | 
3 | CC(=O)c1cccnc1 | inactive | 
4 | CC(CN=Cc1ccccc1O)N=Cc1ccccc1O (stereo not given) | inactive | 
5 | O=C(O)CNc1ccccc1 | inactive | 
6 | CC(C)(C)c1cc(C=O)cc(C(C)(C)C)c1O | inactive | 
7 | O=C(O)c1ccccc1[N+](=O)[O-] | inactive | 
8 | CCC(=O)O[C@@H]1C[C@H]2CC[C@]1(C)C2(C)C | inactive | 
9 | Cc1c(Nc2ncccc2C(=O)O)cccc1C(F)(F)F | inactive | 
10 | CC1(C)C(=O)NC(=O)N1CO | inactive | 
11 | Cc1cccc(C)c1NC(=O)CN1CCCC1 | inactive | 
12 | Clc1cc(Cl)c2c(c1)N=C1CCCCCN1C2 | inactive | 
13 | CS(C)=O | inactive | 
14 | NC(=O)c1ccccc1C(N)=O | inactive | 
15 | CCCC1CCCC(=O)O1 (stereo not given) | inactive | 
16 | Cc1ccc(NC=O)c(C)c1 | inactive | 
17 | CC(C)(C)NCC(O)COc1ccc(NC(=O)NC2CCCCC2)cc1 (stereo not given) | inactive | 
18 | C[C@H]1C[C@H]2[C@@H]3CCC4=CC(=O)C=C[C@]4(C)[C@@]3(F)[C@@H](O)C[C@]2(C)[C@@]1(O)C(=O)COP(=O)(O)O | inactive | 
19 | Nc1ncnc2c1ncn2[C@@H]1O[C@H](CO)[C@@H](O)[C@H]1O | inactive | 
20 | CCCCOC(=O)C(C)Oc1ccc(Oc2ccc(C(F)(F)F)cn2)cc1 (stereo not given) | inactive | 

Row | SMILES | Potency | activity change, negative = cytotoxicity
21 | Cc1nc(C)c(C)nc1C | inactive | 
22 | Cc1c(Cl)cccc1Nc1ccccc1C(=O)O | inactive | 
23 | CC(=O)Nc1ccn(C2COC(COC(=O)c3ccccc3)O2)c(=O)n1 (stereo not given) | inactive | 
24 | Cc1ccc(NC(=O)c2ccc(CN3CCN(C)CC3)cc2)cc1Nc1nccc(-c2cccnc2)n1 | 23.7 µM (active) | 
25 | CC(O)C(C)O (stereo not given) | inactive | 
26 | O=S(=O)(O)c1cc(Cl)c(Cl)cc1Cl | inactive | 
27 | O=C(OCCN1CCOCC1)c1cccnc1Nc1cccc(C(F)(F)F)c1 | inactive | 
28 | Nc1ccc(F)cc1F | inactive | 
29 | CC(C)(C)N | inactive | 
30 | Nc1cccc2c(=O)[nH][nH]c(=O)c12 | inactive | 
31 | C[C@@H](O)[C@H]1C(=O)N2C(C(=O)O)=C(S[C@@H]3CN[C@H](CNS(N)(=O)=O)C3)[C@H](C)[C@H]12 | inactive | 
32 | O=C(O)c1cc(C(=O)O)c(C(=O)O)cc1C(=O)O | inactive | 
33 | O=C(O)CCc1nc2ccccc2[nH]1 | inactive | 
34 | CCCOC(C)=O | inactive | 
35 | C[C@H](CN1CCCC1)C(=O)c1ccc(C(F)(F)F)cc1 | inactive | 
36 | CC(Cc1ccccc1)(NC(=O)CN)c1ccccc1 (stereo not given) | inactive | 
37 | CC1(C)[C@@H]2CC[C@]3(C2)[C@@H]1C(=O)CCC3(C)C | inactive | 
38 | COc1ccc(C(=O)Nc2ccccc2)cc1[N+](=O)[O-] | inactive | 
39 | CCCCCCCCCCCCCCCCCCCl |  | -4.93% [at 8.39 µM]
40 | c1ccc(-c2ccc(-c3ccccc3)cc2)cc1 |  | 11.6% [at 19 µM]

From PubChem BioAssay (Tox21)
